A selection: hits, their analogues and other compounds. The true share with any hit is near 1.7%.
PAD4 FP inh: PAD4 (human) enzyme inhibition; recombinant PAD4, RCA probe fluorescence polarization; inhibition, % at 6.36 µM; hit rate 0.41% among 330,000; AID 485272;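 active = percent inhibition above a cutoff equal to the mean of all tested compounds plus 3 SD, cut at about 15% in these data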;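 also: 0% = PAD4 with RCA probe and DMSO and 100% = probe without PAD4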
LYPLA2 counter: counter-screen for PME1 inhibitors: inhibitors of human LYPLA2. O95372. recombinant LYPLA2, FP-Rh probe fluorescence polarization. inhibition, % at 5.9 µM. hit rate 0.38% among 320,000;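 active = inhibition above the screen-wide mean plus 3 SD, limit set per campaign, cut at about 26% in these data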;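 also: 0% = LYPLA2 with DMSO and 100% = wells lacking LYPLA2 enzyme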
LYPLA1 inh: blocks human lysophospholipase 1, a PME1 counter-screen. O75608. inhibition, % at 5.9 µM. hit rate 0.16% among 320,000. recombinant LYPLA1, FP-Rh probe fluorescence polarization;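 active = inhibition above the mean of all tested compounds plus 3 SD, set per campaign, cut at about 14% in these data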;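 also: inhibitors block serine hydrolase probe labeling of LYPLA1 so polarization falls; 0% = enzyme with DMSO and 100% = wells lacking LYPLA1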
Fam108B inh: Fam108B inhibition, counter-screen for RBBP9 inhibitors. recombinant Fam108B, FP-Rh probe fluorescence polarization. inhibition, % at 9.51 µM. hit rate 0.33% among 300,000;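 active = inhibition above the screen mean inhibition plus 3 SD, computed separately per campaign, cut at about 18% in these data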;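 also: inhibitors lower polarization as less probe binds the enzyme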
PME-1 inh: PME-1 (human) inhibition; recombinant PME-1, FP-Rh probe fluorescence polarization; inhibition, % at 5.9 µM; hit rate 0.53% among 320,000;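 active = inhibition above the campaign mean of all compounds plus 3 SD, cut at about 26% in these data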;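 also: competitive labeling of PME-1 active site by serine hydrolase directed probe; 0% = PME-1 with DMSO and 100% = wells lacking PME-1 enzyme; inhibitors block probe labeling so polarization falls and inhibition rises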
Target sequence (Q9Y570 whole entry, looked up): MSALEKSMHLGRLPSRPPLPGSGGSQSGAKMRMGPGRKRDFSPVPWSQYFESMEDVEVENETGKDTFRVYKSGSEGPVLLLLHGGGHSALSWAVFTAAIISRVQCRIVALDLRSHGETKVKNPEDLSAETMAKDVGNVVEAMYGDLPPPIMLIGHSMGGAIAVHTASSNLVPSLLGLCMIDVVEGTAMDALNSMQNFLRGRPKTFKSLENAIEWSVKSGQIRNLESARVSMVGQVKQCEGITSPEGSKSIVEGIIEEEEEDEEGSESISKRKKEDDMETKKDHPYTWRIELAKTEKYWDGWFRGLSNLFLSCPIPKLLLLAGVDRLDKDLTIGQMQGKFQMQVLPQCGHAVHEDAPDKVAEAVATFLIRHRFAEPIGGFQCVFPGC
GSTO1 inh: blocks human GSTO1 in RBBP9 counter-screen | P78417 | recombinant GSTO1, activity-based probe fluorescence polarization | inhibition, % at 5.96 µM | hit rate 1.1% among 300,000 | AID 1974;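 active = inhibition above the campaign mean inhibition plus 3 SD, cut at about 35% in these data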;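 also: 0% = GSTO1-1 with DMSO and 100% = wells lacking GSTO1-1 enzyme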
Target sequence (P78417 whole entry, looked up): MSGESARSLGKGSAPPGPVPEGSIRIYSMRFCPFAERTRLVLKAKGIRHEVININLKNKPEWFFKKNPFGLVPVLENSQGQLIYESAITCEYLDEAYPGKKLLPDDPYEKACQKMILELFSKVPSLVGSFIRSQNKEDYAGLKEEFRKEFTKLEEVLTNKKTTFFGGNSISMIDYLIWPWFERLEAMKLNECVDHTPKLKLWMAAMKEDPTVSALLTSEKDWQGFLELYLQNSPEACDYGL
PAD4 confirm: confirmation of human PAD4 inhibitors. shares compounds with PAD4 FP inh. recombinant PAD4, RCA probe fluorescence polarization. AID 488796. inhibition, % at 6.36 µM. hit rate 28% among 1,200;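 active = mean inhibition across replicates above the hit cutoff set by the earlier primary screen, cut at about 15% in these data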;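 also: inhibitors block active-site labeling by the probe so polarization falls; 0% = PAD4 with probe and DMSO and 100% = probe without PAD4 enzyme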
* marks the source's active call; other numbers are inactive results; . = not tested or not shown.

SMILES	PAD4 FP inh	LYPLA2 counter	LYPLA1 inh	Fam108B inh	PME-1 inh	GSTO1 inh	PAD4 confirm
COc1cc(/C=N\Nc2nncn2N)ccc1OC(C)=O	31*	9	-1	1	3	3	7
O=C1[C@@H]2Cc3c([nH]c4ccccc34)CN2C(=O)CN1CCCO	-2	1	-15	1	0	2	.
Cc1ccc(S(=O)(=O)NCCC(=O)NCC(c2ccco2)N2CCCCC2)cc1C (centres undefined)	-2	3	-2	1	-11	-5	.
O=S(=O)(NCCSc1nnc(-c2ccco2)n1-c1ccccc1)c1ccccc1	-3	4	0	-2	1	-4	.
C[C@H](NC(=O)C1CCN(S(=O)(=O)c2ccccc2)CC1)C(=O)NCc1ccco1	5	0	-1	2	0	3	.
CC1CCN(c2ccc3nnc(CCC(=O)N4CCCCC4)n3n2)CC1	-2	10	4	-1	0	15	.
COc1ccc(-c2cc(=O)n(CCC#N)[nH]2)cc1	70*	0	2	2	0	36*	2
Cn1c(CN2CCOCC2)nnc1SCC(=O)Nc1ccc2c(c1)OCCO2	42*	10	1	6	2	-5	10
CCC1C(=O)N=C(SCC(=O)Nc2ccc(S(N)(=O)=O)cc2)NC1=O (centres undefined)	16*	-1	-2	-1	-9	10	11
Cc1c(NC(=O)CN2CCN(c3ccc(O)cc3)CC2)c(=O)n(-c2ccccc2)n1C	0	3	4	2	-6	16	.
O=C(CCNS(=O)(=O)c1cccc(C(F)(F)F)c1)NCc1ccco1	27*	.	.	.	.	.	-1
Nn1cnnc1N/N=C/c1ccc(F)cc1	41*	-1	-1	-4	3	18	3
O=C(COC(=O)c1ccc(S(=O)(=O)C(F)F)cc1)Nc1ccccc1C(=O)NC1CC1	15*	9	3	.	6	.	4
Cc1ccc(C(=O)NNC(=O)c2cccc(S(=O)(=O)N3CCOCC3)c2)cc1	-5	.	.	.	.	.	.
O=c1[nH]c(CN2CCN(C/C=C/c3ccccc3)CC2)nc2ccccc12	3	1	3	-2	-3	2	.
COc1ccc(OC)c(C2C(C#N)=C(N)Oc3c2c(C)nn3-c2ccc(C)cc2)c1 (centres undefined)	54*	4	1	11	0	35*	5
Cc1ccc(-c2nc3sc(C(N)=O)c(N)c3c3c2CCCC3)cc1	-2	-9	-6	-1	-7	1	.
COC(=O)c1ccc(/C=N/N2CCN(Cc3ccc(Cl)cc3)CC2)cc1	7	6	4	-3	-6	13	.
O=C(O)COc1cccc(/C=C2/SC(=S)N(Cc3ccccc3)C2=O)c1	-4	2	-3	-11	-8	-8	.
CC1COC(c2cccn2Cc2ccccc2Cl)=N1 (centres undefined)	45*	1	0	-3	-4	1	0
Cc1nonc1-c1csc(N)n1	-3	-1	-4	-3	-2	1	.
O=C(CNC(=O)c1ccc(Cl)cc1)OCCCOC(=O)CNC(=O)c1ccc(Cl)cc1	-4	0	2	-3	4	-1	.
Cc1nn(-c2ccccc2)c2c1C(c1ccccc1)C(C#N)=C(N)O2 (centres undefined)	61*	-3	1	4	3	37*	14
Cn1c(=O)c2c(ncn2CC(=O)Nc2nc(-c3ccccc3Cl)cs2)n(C)c1=O	90*	13	-1	1	10	-2	2
Cn1ncc2nc[nH]c(=O)c21	19*	-4	0	5	-2	4	6
SMILES	PAD4 FP inh	LYPLA2 counter	LYPLA1 inh	Fam108B inh	PME-1 inh	GSTO1 inh	PAD4 confirm
CCn1nnnc1SCC(=O)N(C)C1CCS(=O)(=O)C1 (centres undefined)	16*	3	2	.	2	.	-4
C/C(=C\c1ccccc1)C1Nc2cccc3cccc(c23)N1	-12	1	-7	.	10	.	.
COc1cc(OC)c(/C=C2\SC(=O)N(CC(=O)Nc3ccccc3F)C2=O)c(OC)c1	8	-16	-8	-12	-23	-10	.
CC1(C)CC(=O)C(C=Nc2ccc(N)cc2)=C(O)C1	40*	5	-2	4	8	5	5
CCSc1ccc(-c2nn(-c3ccccc3)cc2/C=C(/C#N)C(=O)NC)cc1	16*	-10	-3	-8	0	-16	23*
COc1ccc(CCNC(=O)c2ccccc2NS(=O)(=O)c2c(F)cccc2F)cc1	-1	12	2	0	2	-47	.
CN(C)S(=O)(=O)c1ccc2[nH]cc(/C=C/c3nc4ccccc4c(=O)n3-c3ccccc3)c2c1	-4	-6	-5	-1	21	0	.
O=S(=O)(Nc1ccc(Cc2ccncc2)cc1)c1ccc(Cl)c(Cl)c1	-2	-1	2	3	10	11	.
Cc1ccc(C(=O)Nc2nc(-c3ccccn3)cs2)cc1S(=O)(=O)N1CCOCC1	-3	-4	-6	.	2	.	.
CC1(C)c2ccccc2N2CC(=O)NC21/C=C/c1ccco1 (centres undefined)	-12	-7	-1	-3	-4	3	.
O=C1NC(=O)/C(=C\c2ccc(Oc3ccc([N+](=O)[O-])cn3)cc2)S1	-4	11	2	0	4	-18	.
O=C(Nc1ccccc1)C(=O)Nc1cccnc1	18*	8	3	2	-3	-11	5
COCCOC(=O)c1c(C)n(C)c2ccc(OC(=O)N3CCOCC3)cc12	0	-1	2	3	-8	0	.
CC(C)(C)CC(=O)NC(=S)NCc1ccco1	0	5	2	0	3	1	.
COc1cc(/C=N/Nc2nncn2/N=C/c2ccc(O)c(OC)c2)ccc1O	43*	1	1	3	1	18	7
Nc1nc(N)c(N=Nc2ccc(C(=O)O)cc2)c(N)n1	3	-8	-1	-4	-5	5	.
C/C(=C\C(=O)c1ccccc1)Nc1ccc(N2CCOCC2)cc1	20*	5	-1	0	1	6	6
O=C(Cc1c(F)cccc1Cl)NNC(=O)c1ccncc1	-4	-4	-5	.	4	.	.

Source: PubChem BioAssay
